Source: PubChem (Columbia University Molecular Screening Center)
E-sel TNF inh: TNF alpha driven E-selectin expression inhibition; HUVEC TNFa-induced E-selectin immunofluorescence, high content; inhibition, % at 2 µM; actives 0.71% (n = 120,000);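 active = inhibition above the batch mean plus 3 SD, and confirmed as a hit on visual image review, cut at about 43% in these data; inconclusive = passes the inhibition cutoff but fails visual image review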;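 also: 0% = TNF-stimulated DMSO wells and 100% = unstimulated control wells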
cytoskel mod: modifiers of cytoskeleton assembly; AID 836; actives 0.18% (n = 91,000); HUVEC TNFa F-actin phalloidin imaging, high content; inhibition, % at 2 µM;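 active = inhibition above the batch mean plus 3 SD and confirmed as a hit by visual image inspection, cut at about 30% in these data, passing the limit was not always enough; inconclusive = above the inhibition threshold but rejected on visual inspection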
HUVEC tox TNFa: HUVEC cytotoxicity counter-screen, TNF alpha stimulated | HUVEC TNFalpha-stimulated, Hoechst cell count, imaging | cell count reduction, % at 2 µM | actives 0.17% (n = 93,000);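 active = cell count reduction exceeding the screen mean by over 5 SD, scaled to untreated wells per plate, cut at about 78% in these data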;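 also: cells counted after 24 h of TNF alpha exposure following the 1 h pretreatment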
VCAM1 TNFa inh: reduces TNF alpha induced VCAM1 expression in HUVEC; HUVEC TNFa-induced VCAM-1 immunofluorescence, high-content imaging; inhibition, % at 2 µM; AID 802; actives 0.48% (n = 95,000);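 active = inhibition above the batch mean plus 3 SD, with images confirmed as a hit by eye, cut at about 37% in these data; inconclusive = inhibition above that limit but hit not confirmed in images; inactive = inhibition not above that limit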;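 also: 0% = TNF-stimulated DMSO wells and 100% = unstimulated control wells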
Numbers without * were called inactive. Hits are enriched below; roughly 1.1% of the tested compounds scored in any of these assays.

Screening CCCCC(=O)NC(=S)Nc1ccccc1C(=O)Nc1ccccc1 returned cytoskel mod -88, HUVEC tox TNFa 90* and VCAM1 TNFa inh 93*.
For C/C(=N\Nc1nc2c(s1)CCCC2)c1ccccc1 the results were E-sel TNF inh 26, cytoskel mod -18, HUVEC tox TNFa 13 and VCAM1 TNFa inh 62*.
Cn1cc(/C=N/n2cnc3scc(-c4ccc(Cl)cc4)c3c2=O)c2ccccc21 was read as cytoskel mod -205, HUVEC tox TNFa 65 and VCAM1 TNFa inh 75*.
COc1ccc(-c2nc(-c3cccs3)c(-c3cccs3)[nH]2)cc1O was read as cytoskel mod -43, HUVEC tox TNFa -32 and VCAM1 TNFa inh 20.
Screening c1ccc(-c2ccnc3nc(N4CCN(c5ccccc5)CC4)nn23)cc1 returned E-sel TNF inh 9, cytoskel mod -16, HUVEC tox TNFa -14 and VCAM1 TNFa inh 1.
COC(=O)c1c(NC(=O)c2ccc(S(=O)(=O)N3CCOCC3)cc2)sc2c1CCN(C)C2 was read as E-sel TNF inh 17, cytoskel mod -20, HUVEC tox TNFa 7 and VCAM1 TNFa inh 54*.
For O=C1C2C3CC(C(Br)C3Br)C2C(=O)N1c1ccccn1 (stereo unspecified) the results were E-sel TNF inh -9, cytoskel mod -3, HUVEC tox TNFa -9 and VCAM1 TNFa inh 8.
O=C(NC1CCCCC1)C(c1cccs1)N(Cc1cccs1)C(=O)c1ccco1 (stereo unspecified) was read as E-sel TNF inh 36, cytoskel mod 43, HUVEC tox TNFa -7 and VCAM1 TNFa inh -5.
For Cc1c(C(=O)Oc2cccc3ccccc23)cnn1-c1ccccc1 the results were E-sel TNF inh 4, cytoskel mod 9, HUVEC tox TNFa -11 and VCAM1 TNFa inh 0.
`Cc1ccc(Cn2ccc(=O)c(OCc3c(Cl)cccc3Cl)c2C)cc1` gave E-sel TNF inh -10, cytoskel mod 9, HUVEC tox TNFa -27 and VCAM1 TNFa inh 21.
For Cn1c(SCC(=O)N2CCOCC2)nnc1-c1cccc(NC(=O)c2ccccc2)c1 the results were E-sel TNF inh 64*, cytoskel mod 18, HUVEC tox TNFa -2 and VCAM1 TNFa inh -1.
Cc1nc2ccccc2n1-c1nc(-c2ccco2)cc(C(F)(F)F)n1 was read as E-sel TNF inh 100*.
For Cc1ccc(-c2nn(-c3ccccc3)cc2C=C2C(=O)CC(C)(C)CC2=O)cc1 the results were E-sel TNF inh -30, cytoskel mod 1, HUVEC tox TNFa -4 and VCAM1 TNFa inh 8.
For Cn1c(SCc2ccc(C#N)cc2)nnc1-c1cccc(Cl)c1 the results were E-sel TNF inh 60*, cytoskel mod 3, HUVEC tox TNFa -4 and VCAM1 TNFa inh 3.
Screening COc1ccc(OC)c(CCNC(=O)CSc2ccsc2[N+](=O)[O-])c1 returned E-sel TNF inh 77*.
`COc1ccccc1CNC(=O)c1cn(C)c2ccc(S(=O)(=O)N3CCCCC3)cc2c1=O` gave E-sel TNF inh -25.
`CCCCn1c(SCC(=O)N2CCCc3ccccc32)nc2c1c(=O)n(C)c(=O)n2C` gave E-sel TNF inh 22, cytoskel mod 28, HUVEC tox TNFa -14 and VCAM1 TNFa inh -11.
Screening COc1ccc(CCNc2nnc(Sc3nnnn3-c3ccccc3)s2)cc1OC returned E-sel TNF inh 19, cytoskel mod 9, HUVEC tox TNFa 36 and VCAM1 TNFa inh 87*.
`O=S1(=O)C=C(SCc2cccc(Cl)c2)Nc2ccccc21` gave cytoskel mod -13, HUVEC tox TNFa -8 and VCAM1 TNFa inh 28.
COc1ccc(CS(=O)(=O)/C(Cl)=C(/Cl)C(=O)Nc2ccc(OC)nc2)cc1 was read as E-sel TNF inh 95*, cytoskel mod 5, HUVEC tox TNFa 14 and VCAM1 TNFa inh 42*.
For Cc1ccc(OCc2nnc(N)s2)cc1 the results were E-sel TNF inh 8.
CNC(=O)CN(c1ccc(OC)cc1)S(=O)(=O)c1ccc(F)cc1 was read as E-sel TNF inh -3, cytoskel mod -9, HUVEC tox TNFa -6 and VCAM1 TNFa inh 93*.
`CC(=O)Nc1ccc(S(=O)(=O)NC2(C(F)(F)F)C(=O)Nc3c2c(=O)[nH]c(=O)n3C)cc1` (stereo unspecified) gave E-sel TNF inh -33, cytoskel mod 34*, HUVEC tox TNFa -5 and VCAM1 TNFa inh 1.
For Cc1n[nH]c(=O)nc1NCc1ccccc1 the results were cytoskel mod -6, HUVEC tox TNFa 77 and VCAM1 TNFa inh 89*.
